GPT2 inh = GPT2 alanine aminotransferase inhibition; Q8TD30; Recombinant GPT2, coupled pyruvate oxidase/HRP Amplex Red fluorescence; Potency, µM (top dose mostly 57.7 µM), usual class: inhibitors; 0.25% of 100,000 active; also: nearly all actives have a fitted effect of over 60% in size
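Fluorescence of coupled pyruvate oxidase/HRP/Amplex Red system (50uM Amplex, 30 min, dark) reports pyruvate formed by GPT2. Enzyme reaction: 10ng/uL GPT2, 2mM L-alanine, 250uM a-KG, 30 min room temperature, pH 7.5; 50uM AOA control.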
3T3 cytotox = kills NIH 3T3 cells. NIH 3T3 viability, CellTiter-Glo ATP luminescence, 48-72 h. Potency, µM (series often up to 96.7 µM), hits mostly inhibitors. 4.3% of 94,000 active; also: nearly all actives have a fitted effect of over 55% in size
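Mouse fibroblast NIH 3T3 cells, 400 per well, received compound via pintool and were incubated for 48 or 72 hr prior to CellTiter-Glo ATP luminescence measurement.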
Luciferase inh = Photinus pyralis luciferase inhibition. purified P. pyralis luciferase, luminescence, biochemical. Potency, µM (doses to about 115 µM), actives largely listed as inhibitors. 2.5% of 76,000 active; also: nearly all actives have a fitted effect of over 65% in size
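FLuc 10nM, D-luciferin 10uM, ATP 10uM, Mg acetate 10mM, Tris acetate pH 7.5, Tween/BSA; cpd qHTS; enzyme added last; CCD luminescence.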
hNpr1 antagonist = antagonists of human natriuretic peptide receptor Npr1. P16066. HEK293 hNpr1 GloSensor cGMP, ANP-stimulated luminescence. Potency, µM (top dose mostly 46.3 µM), usual class: inhibitors. 1.6% of 76,000 active; calls by dose curve; also: nearly all actives have a fitted effect of over 60% in size
Target sequence (P16066 whole entry, looked up): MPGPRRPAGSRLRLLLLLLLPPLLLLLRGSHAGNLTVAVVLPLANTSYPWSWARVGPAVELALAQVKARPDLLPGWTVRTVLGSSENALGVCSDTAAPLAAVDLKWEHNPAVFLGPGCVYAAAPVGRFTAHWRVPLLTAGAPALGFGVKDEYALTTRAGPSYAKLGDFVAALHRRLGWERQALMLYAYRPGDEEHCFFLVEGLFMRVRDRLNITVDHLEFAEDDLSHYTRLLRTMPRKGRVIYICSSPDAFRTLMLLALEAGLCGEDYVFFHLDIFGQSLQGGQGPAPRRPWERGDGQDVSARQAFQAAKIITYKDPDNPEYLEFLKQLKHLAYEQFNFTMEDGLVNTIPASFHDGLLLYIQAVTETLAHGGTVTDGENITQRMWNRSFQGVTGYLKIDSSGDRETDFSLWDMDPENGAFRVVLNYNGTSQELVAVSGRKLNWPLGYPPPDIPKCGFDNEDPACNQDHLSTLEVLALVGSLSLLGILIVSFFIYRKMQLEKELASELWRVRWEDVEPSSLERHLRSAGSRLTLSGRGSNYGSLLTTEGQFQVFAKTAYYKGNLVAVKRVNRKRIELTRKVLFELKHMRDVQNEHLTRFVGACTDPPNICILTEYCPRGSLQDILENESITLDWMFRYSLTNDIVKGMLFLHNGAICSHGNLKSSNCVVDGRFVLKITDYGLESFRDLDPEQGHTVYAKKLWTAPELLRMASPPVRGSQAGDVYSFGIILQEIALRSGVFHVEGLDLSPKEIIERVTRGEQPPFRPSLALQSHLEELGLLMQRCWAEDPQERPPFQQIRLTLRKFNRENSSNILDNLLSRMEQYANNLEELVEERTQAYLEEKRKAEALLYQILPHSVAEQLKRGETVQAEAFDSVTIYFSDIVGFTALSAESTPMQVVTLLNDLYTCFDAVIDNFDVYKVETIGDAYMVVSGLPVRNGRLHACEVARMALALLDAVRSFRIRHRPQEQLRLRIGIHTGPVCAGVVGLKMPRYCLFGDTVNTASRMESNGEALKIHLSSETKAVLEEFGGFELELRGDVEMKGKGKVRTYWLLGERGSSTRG
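HEK293 cells stably expressing human Npr1 and cGMP GloSensor pGS-40F, loaded 2 h with 2% GloSensor reagent, given compound 30 min at room temperature. Luminescence read before and 20 min after 0.1 nM hNppA.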
HEK cytotox = kills HEK 293 cells; Potency, µM (titrated, usually from 115 µM), usual class: inhibitors; AID 1345083; 6.6% of 94,000 active; HEK 293 viability, ATP luminescence (CellTiter-Glo), 48-72 h; also: nearly all actives have a fitted effect of over 60% in size
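Cytotoxicity was scored by loss of ATP-coupled luminescence (CellTiter-Glo) in HEK 293 cells. Compound treatment ran 48 or 72 hr at 37 degree Celsius, 5% CO2, 95% humidity.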
Numbers stand for hits; i = inactive; ? = inconclusive; nt = no result given; ! = not confirmed by another sample. Compounds with a hit are over-represented: about 10% of the library has one in this group of screens. Unless noted, calls follow the shape of the dose curve; as a rule, active = well fitted curve in the direction sought with a large enough effect; inconclusive = small, poorly fitted or top-dose-only effect, or another doubt; inactive = no such curve, though single readings can be large; an effect the other way counts as inactive or inconclusive.

SMILES	GPT2 inh	3T3 cytotox	Luciferase inh	hNpr1 antagonist	HEK cytotox
COc1ccc(F)cc1-c1ccc(CN2CCCCC2C(=O)NCCc2ccc(Cl)cc2)cc1 (configuration not stated)	nt	?	nt	nt	32µM
COCc1ccc2c(c1)c(OC(C)(C)C(=O)NCCCN1CCCC1=O)nn2CCC(C)C	i	32µM	i	i	i
COc1cccc(OCc2nc3c(n2Cc2ccccc2)C(=O)N(Cc2cccc(Cl)c2)CCN3)c1	i	?	i	i	25µM
Cc1ccc(NC(=O)C2CCCN(c3ccnc4ccnn34)C2)cc1 (configuration not stated)	i	?	nt	nt	35.5µM
CC(=O)N1CCC(NC[C@@H]2C=C(C)[C@H](Cc3nc4ccc(F)cc4[nH]3)C[C@H]2C(C)C)CC1	i	79µM	i	i	?
COc1ccc(CCC(=O)N2CCC3(CC2)C(OC)CN3c2cccc(F)c2)cc1 (configuration not stated)	i	?	nt	nt	?
COC(=O)CNC(=O)C1CCCN1c1nccc(Nc2ccccc2F)n1 (configuration not stated)	i	i	nt	nt	i
O=C(NCc1ccc(F)cc1)c1ccc2nnc(-c3cc(C(F)(F)F)cc(C(F)(F)F)c3)n2c1	i	35µM	nt	nt	?
COc1ccc(Cn2c3c(c(=O)n2Cc2ccccc2)CCN(C(C)=O)C3)cc1	i	?	i	i	i
O=C(Nc1cccc(F)c1)N1Cc2[nH]cnc2C[C@H]1c1nc(-c2ccccc2)no1	?	?	i	i	70.8µM
COC(=O)C1=C(C)N=C2SC=C(CC(=O)N3CCCC3)N2C1c1ccc(C)cc1C (configuration not stated)	?	25µM	i	?	?
CC(=O)N1CCN(c2nc(-c3c(C)noc3C)cc3cc(C(C)C)oc23)CC1	i	50µM	i	i	?
COc1ccc(CN2C(=O)[C@@H]3C[C@@H](CN3Cc3ccccc3OC)Oc3ccccc32)cc1	i	i	i	i	i
COc1ccc(CN(C)C2CCCN(CCc3ccccc3)C2)cc1F (configuration not stated)	i	?	i	i	?
O=C(COc1ccccc1)N1CCC(Cc2nc(-c3ccncc3)n[nH]2)CC1	?	i	i	i	i
COCc1ccc2c(c1)c(OC(C)(C)C(=O)NCCN1CCOCC1)nn2CCC(C)C	i	?	i	i	i
CC(C)CN1C(=O)CCc2cc(NC(=O)c3ccc4c(c3)OCO4)ccc21	?	?	?	i	39.8µM
COc1ccc(-c2cc(NCCO)nc3[nH]ccc23)cc1C(F)(F)F	i	40µM	i	i	40µM
COc1ccc(Nc2n[nH]c(C(O)c3cccc(C(F)(F)F)c3)n2)cc1OC (configuration not stated)	?	i	i	i	?
Cc1ccc(SC2CCN(Cc3cc4n(n3)CCNC4)CC2)cc1	i	14µM	i	i	14µM
Cc1cc(CN2CCC(Cc3ccc(F)cc3)CC2)n(C)n1	i	?	i	?	40µM
N#Cc1cccc(-c2c(C(=O)NCC(F)(F)F)nc3sccn23)c1	i	?	nt	nt	i
CCn1cc(-c2ccc(C)cc2)cc1C(=O)NCCCN1CCOCC1	i	?	i	i	?
O=C(Cc1cccc(F)c1)NC1CCN(c2cc(-c3cccs3)[nH]n2)C1 (configuration not stated)	?	?	i	i	?
OCC1(CC2CC2)CCCN(Cc2noc(C3CC3)n2)C1 (configuration not stated)	i	i	i	i	i
SMILES	GPT2 inh	3T3 cytotox	Luciferase inh	hNpr1 antagonist	HEK cytotox
CCOc1cc(C(=O)N2CCC(Cc3nc(-c4ccccc4)no3)CC2)cc(OCC)c1OCC	i	?	i	i	?
CC(=O)C1=CCC2C3CCC4CC(O[C@@H]5O[C@H](CO)[C@@H](O[C@@H]6O[C@@H](C)[C@H](O)[C@@H](O)[C@H]6O)[C@H](O)[C@H]5O[C@@H]5O[C@H](CO)[C@@H](O)[C@H](O)[C@H]5O)CCC4(C)C3CCC12C (some centres not stated)	i	nt	nt	nt	nt
O=C(Nc1cccc(C(F)(F)F)c1)N[C@H]1CO[C@H]2[C@@H]1OC[C@@H]2n1cc(CC2CCCCC2)nn1	i	?	i	?	39.8µM
CCOc1ccc(NC(=O)Cn2c(Nc3cc(C)cc(C)c3)nc(C)cc2=O)cc1	i	32µM	i	i	?
CCC1=C(C(=O)OC)C(c2ccc(C)cc2C)N2C(CC(=O)N3CCCCC3C)=CSC2=N1 (configuration not stated)	i	?	i	i	?
O=C(NC1CCCC1)N1CCCC(C(=O)N2CCCC(c3nc4ncccc4[nH]3)C2)C1 (configuration not stated)	i	i	nt	nt	i
O=C(NCc1ccnc2[nH]ccc12)c1ccc2ccccc2n1	i	?	?	?	89µM
O=C(NC1CCN(c2ccnc3ccnn23)CC1)C1CCCC1	i	i	nt	nt	i
COc1cccc(CNCC2(COc3ccccc3)C[C@@H](O)[C@@H](O)C2)c1 (some centres not stated)	i	?	i	i	?
COCCCNC(=O)C1CCc2nnc(-c3cccc(C(F)(F)F)c3)n21 (configuration not stated)	i	i	nt	nt	i
O=C(NCC1CCN(c2cc(-c3ccc(F)cc3)[nH]n2)CC1)c1c[nH]c2ccccc12	?	31.6µM	?	i	?
CCOC(=O)c1ccc(NC(=O)N2Cc3[nH]cnc3C[C@H]2c2nc(-c3ccc(C)cc3)no2)cc1	i	?	31.6µM	i	?
Cc1cc(C)cc(C(=O)N2CCCN(c3cc(-c4ccc(Cl)cc4)[nH]n3)CC2)c1	i	?	i	i	45µM
O=C(C1CCCC1)N1CC2(CCCN(Cc3cccnc3)C2)Cc2ccccc21 (configuration not stated)	i	?	nt	nt	?
COc1cccc(-c2ccc(CN3CCCC3C(=O)NCC3CC3)cc2)c1 (configuration not stated)	i	?	nt	nt	45µM
CCC(CC)C(=O)N1CCC2(CC1)CC(N(Cc1ccc(F)cc1)C1CC1)CCO2 (configuration not stated)	i	?	i	i	40µM
Cc1cccc(C(=O)Nc2cccc(-c3ccc(N4CCN(C)CC4)nn3)c2)c1	?	40µM	32µM	i	?
CCc1nncn1C1CCN(S(=O)(=O)c2cccc(OC)c2)CC1	i	i	i	i	i
CC(=O)c1ccc(NC(=O)Cn2c(N3CCc4ccccc4C3)nc(C)cc2=O)cc1	i	28µM	i	i	35µM
O=C(NCC(F)(F)F)C1CCCN(Cc2cccc(-c3ccc(F)cc3F)c2)C1 (configuration not stated)	i	?	nt	nt	?
CC(C)CCN1CCOc2cc([S+](=O)([O-])Nc3nncs3)ccc2C1	i	32µM	i	i	i
CC1(C(=O)NC2CCOCC2)CCc2cnc(Nc3ccccc3)nc21 (configuration not stated)	i	?	i	i	100µM
O=C(NCCCN1CCOCC1)c1cccc2c1CCN2C(=O)Nc1ccc(F)cc1	i	i	25.1µM	i	i
C=CCN(Cc1ccccc1OCC)C(=O)c1ccc(N(C)S(C)(=O)=O)cc1	i	?	i	i	?

Bioassay records deposited in PubChem BioAssay by National Center for Advancing Translational Sciences (NCATS).
